Source: PubChem BioAssay AID651789 (National Center for Advancing Translational Sciences (NCATS), 2012)
Records with an inconclusive call do not appear. Activity calls are given as the source filed them. The call rests on the fitted dose curve; in most records, active means well fitted inhibition curve with a large enough effect; inconclusive means small, poorly fitted or top-dose-only effect; inactive means no such curve, though single readings can be large or run the other way.

Assay: Acumen qHTS Assay for Inhibitors of the mTORC1 Signaling Pathway in WT MEF Cells: Hit Validation; further: nearly all actives have a fitted effect of over 60% in size
Conditions: Acumen imaging; series mostly up to 37.3 µM
In short: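 Read-out is immunofluorescent phospho-rpS6 (Ser235/236) normalised to PI-stained cell number, reported as % active cells using a 7.5 nM rapamycin threshold. Cells: WT or Tsc2-/-, p53-/- MEFs, compound-exposed 24 h at 37C; PI count also tracks viability.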
Potency means the concentration at half of the fitted maximal effect.

Potency, inactive:
CC(C)(C)c1ccc(C2NC(=O)c3n[nH]c(-c4cccs4)c32)cc1 (stereo not given)
CCOC(=O)C1CCN(C(=O)CSc2c3c(nc4ccc(Cl)cc24)CCCC3)CC1
Oc1ccc(NCc2ccccc2OCc2ccc(Cl)cc2)cc1
Cc1cc(NCc2ccc(Cl)cc2)n2cnnc2n1
CC(=O)N1CCCc2cc(S(=O)(=O)N(Cc3ccccc3)C(C)C)ccc21
CCC(C)Sc1oc(-c2ccco2)nc1S(=O)(=O)c1ccc(C)cc1 (stereo not given)
O=C(NCC1CCN(Cc2cccc(Cl)c2)CC1)Nc1ccc(F)c(Cl)c1
O=C(NCCSc1c(-c2ccc(F)cc2)[nH]c2ccccc12)c1ccc(S(=O)(=O)N2CCOCC2)cc1
CCc1nn(CC(=O)NCc2ccccc2)c(=O)c2cccn12
COc1cc(C)ccc1OCCn1c(-c2ccc(Cl)cc2)nc2ccccc2c1=O
CCOc1cc(C2CC(=O)Nc3cc4c(cc32)OCCO4)ccc1O (stereo not given)
COc1ccccc1NC(=O)C1=C(C)Nc2nc(SCc3ccccc3)nn2C1c1cccs1 (stereo not given)
Cc1ccc(NC(=O)Cn2cc(C(=O)C3CCCCC3)c3ccccc32)cc1
Cc1ccc(S(=O)(=O)c2nnn3c2nc(NCc2cccs2)c2sccc23)cc1
Cc1cccc(Cn2cc(C(=O)Nc3ccc(F)c(C(F)(F)F)c3)ccc2=O)c1
NC(=O)c1ccccc1NC(=O)c1ccc(-c2ccc(Br)cc2)o1
CC[C@H](CO)Nc1nc(NCc2ccccc2)c2ncn(C(C)C)c2n1
O=C(NCc1ccc(Cl)cc1)C(=O)NCC(c1cccs1)S(=O)(=O)c1ccc(Cl)cc1 (stereo not given)
Cc1ccc(-c2nn(C)c(=O)c3ccccc23)cc1S(=O)(=O)NCCCN(C)C
CCOC(=O)c1c(NC(=O)c2cc(CC)on2)sc(C(C)=O)c1C
COc1cc(OC)c(NS(=O)(=O)c2ccc3c(c2)CCCN3C(C)=O)cc1Cl
Cc1nn(CC(=O)NCc2ccccc2Cl)c(=O)c2cccn12
COc1ccc(-c2nc(C)c(CCNC(=O)c3ccccc3Br)s2)cc1OC
Cc1nc2ccc(S(=O)(=O)CCC(=O)Nc3ccc(Cl)cc3)cc2s1
Cc1cccc(CSCCNC(=O)CN(c2ccccc2)S(=O)(=O)N(C)C)c1
Cc1cccc(-c2nc3c(cnn3-c3ccccc3)c(=O)n2-c2ccc(Br)cc2)c1
CCOC(=O)c1c(NC(=O)COc2ccc(OC)cc2)sc(C(=O)N(CC)CC)c1C
CN(CCCNC(=O)c1cc2c(Cl)nc3ccccc3c2s1)Cc1ccccc1
CCCCN(C)C(=O)CSc1c2c(nc3ccc(Cl)cc13)CCCC2
Cc1ccc2sc(N(CCCN(C)C)C(=O)c3ccco3)nc2c1C
CCNS(=O)(=O)c1cc(-c2nnc(Nc3cccc(C(F)(F)F)c3)c3ccccc23)ccc1C
CC1=C(C(=O)OC2CCCC2)C(c2ccccc2Cl)CC(=O)N1 (stereo not given)

Potency, active:
CCN(c1ccccc1)S(=O)(=O)c1ccc(NC(=O)c2nc(S(C)(=O)=O)ncc2Cl)cc1 1.04 µM
CCCCCn1c(=N)n(CC(O)COc2cccc(C)c2)c2ccccc21 (stereo not given) 4.14 µM
Cc1cccc(N2CCN(c3ncnc4c3nc3n4CCCCC3)CC2C)c1 (stereo not given) 11.7 µM
C=CCc1c(C)nc2nc(SCC(=O)Nc3ccc(C)c(C)c3)nn2c1C 1.17 µM
CCOc1cc(-c2nnc(SCC(=O)NCc3ccccc3)nc2-c2ccc(OC)c(OCC)c2)ccc1OC 0.927 µM
Fc1ccc(Nc2nc3nonc3nc2Nc2cccc(C(F)(F)F)c2)cc1 5.21 µM
COC(=O)c1ccccc1NC(=O)c1nc(S(=O)(=O)Cc2cccc(C)c2)ncc1Cl 5.21 µM
CCCCS(=O)(=O)c1nc(-c2ccc(Br)cc2)cc(-c2ccccc2)c1C#N 5.21 µM
